# Compound activity (PubChem)
# TRHR PAM – allosteric enhancers of human TRH receptor; P34981; TRHR cells, fluo-8 calcium fluorescence, EC20 TRH enhancement; enhancement, % at 2 µM; 360,000 compounds, 0.66% hits; AID 493056; in the data active means enhancement above about 30%
#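 TRHR-expressing cells loaded with fluo-8 calcium dye were read kinetically (ex 480/em 530) during compound addition, then stimulated with an EC20 of TRH (10 nM final). Enhancement of the Gq-mediated intracellular calcium response was scored.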
# TRHR agonist – agonists of human TRH receptor. activation, % at 2 µM. AID 493084. 360,000 compounds, 0.18% hits. TRHR cells, calcium flux fluo-8, FDSS agonist mode
#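 Read-out: compound-evoked intracellular calcium rise in TRHR cells, fluo-8 dye, kinetic FDSS fluorescence at 1 s/cycle following a 10-cycle baseline. Cells cultured overnight before dye loading (30 min–1.5 h, RT).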
# D1 potentiator – human D1 dopamine receptor positive modulation; AID 504651; potentiation, % at 10 µM; HEK293 TREx D1 cells, calcium flux, dopamine EC20 potentiation; P21728; 360,000 compounds, 0.036% hits; in the data active means potentiation above about 30%
# Target sequence (P21728 whole entry, looked up): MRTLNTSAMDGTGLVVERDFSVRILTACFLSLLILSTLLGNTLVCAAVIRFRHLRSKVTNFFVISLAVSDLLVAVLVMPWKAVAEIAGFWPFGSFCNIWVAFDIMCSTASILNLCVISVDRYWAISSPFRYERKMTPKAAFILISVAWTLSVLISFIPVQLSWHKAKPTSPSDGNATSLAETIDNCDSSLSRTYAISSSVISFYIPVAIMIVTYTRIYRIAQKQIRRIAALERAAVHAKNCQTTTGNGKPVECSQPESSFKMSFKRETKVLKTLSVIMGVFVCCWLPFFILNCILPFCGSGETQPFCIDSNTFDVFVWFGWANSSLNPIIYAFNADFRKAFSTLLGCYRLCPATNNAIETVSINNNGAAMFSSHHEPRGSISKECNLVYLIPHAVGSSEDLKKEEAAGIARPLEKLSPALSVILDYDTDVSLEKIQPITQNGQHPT
# D1 antag – antagonists of human D1 dopamine receptor. HEK293 TREx D1 cells, calcium flux, dopamine EC80; hits give low values. activity change, negative = inhibition, % at 10 µM. 360,000 compounds, 3.2% hits. AID 504652. P21728; in the data active means activity change below about -30%
#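 Inducible Hek293 Trex D1 cells (tetracycline, overnight, 30 C). Calcium dye 30–90 min RT. Antagonist mode: EC80 dopamine added after 180 s compound read.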
# D1 agonist – agonists of human D1 dopamine receptor; P21728; HEK293 T-REx D1 cells, calcium flux, agonist mode; activation, % at 2 µM; 360,000 compounds, 1% hits; AID 504660
#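 Inducible HEK293 T-REx D1 cells, force-coupled to calcium signalling, were plated at 4000 cells/well with tetracycline and held overnight at 30 C. After no-wash calcium dye loading, compound-evoked calcium rise over 180 s flagged agonists.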
# Numbers stand for hits; n = inactive; x = not tested or not shown. Shown are actives, neighbours in structure and some others; about 4.6% of the full set was active somewhere. Unless noted, no stated cut-off is given here; in the data, active means activation above about 30%; inactive means the rest.
SMILES,TRHR PAM,TRHR agonist,D1 potentiator,D1 antag,D1 agonist
N#Cc1cc([N+](=O)[O-])ccc1NC(=O)c1cccn(Cc2cccc(F)c2)c1=O,n,n,n,x,n
CCC(=O)N1CC(=O)Nc2ccc(C)cc2C1c1ccc(F)cc1 (stereo not given),n,n,n,n,n
COc1ccc(CCNCc2c(OC)ccc3ccccc23)cc1,n,n,n,n,72.5
CN1C(=O)/C(=C/c2ccc(N3CCCCCC3)o2)C(=O)NC1=S,n,n,n,n,n
C=CCN1C(=O)NC(=O)/C(=C/C=C/c2ccccc2)C1=O,n,n,n,-34,n
CC1CN(CCc2ccccc2)CC(C)O1 (stereo not given),n,n,n,n,n
COC(=O)C(O)(c1ccc(NC(=S)NC(=O)c2ccc(Cl)cc2Cl)cc1)C(F)(F)F (stereo not given),n,n,n,-32.0,31.2
Cc1cc(C)cc(-n2c(=O)[nH]c3ccccc3c2=O)c1,n,n,n,n,n
CCOc1ccc(CN(CCc2ccc3c(c2)OCO3)Cc2cc(OC)ccc2O)cc1,n,n,n,n,n
CCN(CC)P(=O)(c1nccn1C)N(CC)CC,n,n,n,-37,n
COc1ccc(Br)cc1C1SCC(=O)Nc2c1c(C)nn2-c1ccccc1C (stereo not given),n,n,n,n,n
CCOC(=O)C1(CCc2ccccc2)CCN(Cc2cccc3c2OCO3)CC1,n,n,n,-42.1,n
COC(=O)C(Cc1ccc(N(CCCl)CCCl)cc1)N=Cc1ccccc1O (stereo not given),n,n,n,-40.2,n
CCN(CC)c1ccc(/C=C2\C(=O)NC(=S)N(C)C2=O)o1,n,n,n,n,64.7
O=P1(Oc2ccccc2)OCCCS1 (stereo not given),n,n,n,-30,n
OC(CN1CCC(c2c[nH]c3ccccc23)CC1)C(F)(F)F (stereo not given),n,n,n,-40.8,n
O=C1NC(=O)N(CCc2ccc(F)cc2)C(=O)/C1=C\C=C\c1ccccc1,n,n,n,n,n
CCCN(CCC)C1CCc2ccc(O)cc2C1 (stereo not given),n,n,n,-61.2,n
COc1ccc(N2C(=O)NC(=O)/C(=C\c3cn(C)c4ccccc34)C2=O)cc1,n,n,n,n,54.5
CN(C)c1ccc(/C=C/[N+](=O)[O-])cc1,n,31.4,n,n,92.4
O=C(Nc1ccc(Cl)cc1C(=O)c1ccccc1)c1ccccc1Br,n,n,n,n,n
Cc1ccc(Cn2cccc(C(=O)Nc3ccc4c(c3)OCCO4)c2=O)cc1,n,n,n,x,n
CN1C(=O)C(=Cc2ccc(N3CCOCC3)o2)C(=O)N(C)C1=S,n,n,n,n,n
COc1cc(/C=C/C(=O)c2c(O)n(CCc3ccccc3)c(=O)[nH]c2=O)ccc1O,n,n,n,n,42.2
CC(C)Cc1nc2cccnc2n1C1CCNCC1,n,n,n,n,n
SMILES,TRHR PAM,TRHR agonist,D1 potentiator,D1 antag,D1 agonist
COc1ccc(N2C(=O)CC(=O)NC2=O)cc1,n,n,n,-79,n
CCOc1ccc2nc(NC(=O)c3cccn(Cc4ccccc4)c3=O)sc2c1,n,n,n,x,33
Cc1ccc(Cn2nnnc2CN2CCC(n3nnc4cc(C(F)(F)F)ccc43)CC2)cc1,n,n,n,-39,n
CC(C)c1nn2c(=O)cc(COC(=O)Cc3ccccc3)nc2s1,n,n,n,n,n
CC1CCC/C=C/C2CC(O)CC2C(O)/C=C/C(=O)O1 (stereo not given),n,n,n,n,n
CCOC(=O)C1(CCc2ccccc2)CCN(Cc2csc(C(C)=O)c2)CC1,n,n,n,n,n
COC(=O)C1C=C2c3cccc4[nH]cc(c34)CC2N(C)C1 (stereo not given),n,n,n,n,n
CN1C(=O)/C(=C\c2ccc(N3CCCCC3)o2)C(=O)NC1=S,n,n,n,n,32.7
O=C(COc1ccc(Br)cc1)Nc1ccc(Cl)cc1C(=O)c1ccccc1,n,n,n,n,n
c1cncc(C2CCCCN2Cc2ccc3c(c2)OCO3)c1 (stereo not given),n,n,n,-38.3,n
CCOC(=O)C(O)(c1ccc(NC(=S)NC(=O)c2ccc(Cl)cc2Cl)c(C)c1)C(F)(F)F (stereo not given),n,n,n,-34.6,54.2
Brc1ccc2c(c1)C(OC1CN3CCC1CC3)c1ccccc1CS2 (stereo not given),n,n,n,-36,n
